Experimental findings from ChEMBL document CHEMBL1961873, “Compounds: GSK PKIS; Assays: Nanosyn kinase panel” (2012) are described below.

In experiment [1] the target is Sphingosine kinase 1 (Homo sapiens) (UniProt Q9NYA1). Conditions: at 1 µM.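 Also: mean SPHK1 inhibition value reported from the GSK PKIS kinase panel screen.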
Experiment [2] concerns the target T1, Sphingosine kinase 2 (Homo sapiens) (UniProt Q9NRA0).
T1 sequence (whole entry): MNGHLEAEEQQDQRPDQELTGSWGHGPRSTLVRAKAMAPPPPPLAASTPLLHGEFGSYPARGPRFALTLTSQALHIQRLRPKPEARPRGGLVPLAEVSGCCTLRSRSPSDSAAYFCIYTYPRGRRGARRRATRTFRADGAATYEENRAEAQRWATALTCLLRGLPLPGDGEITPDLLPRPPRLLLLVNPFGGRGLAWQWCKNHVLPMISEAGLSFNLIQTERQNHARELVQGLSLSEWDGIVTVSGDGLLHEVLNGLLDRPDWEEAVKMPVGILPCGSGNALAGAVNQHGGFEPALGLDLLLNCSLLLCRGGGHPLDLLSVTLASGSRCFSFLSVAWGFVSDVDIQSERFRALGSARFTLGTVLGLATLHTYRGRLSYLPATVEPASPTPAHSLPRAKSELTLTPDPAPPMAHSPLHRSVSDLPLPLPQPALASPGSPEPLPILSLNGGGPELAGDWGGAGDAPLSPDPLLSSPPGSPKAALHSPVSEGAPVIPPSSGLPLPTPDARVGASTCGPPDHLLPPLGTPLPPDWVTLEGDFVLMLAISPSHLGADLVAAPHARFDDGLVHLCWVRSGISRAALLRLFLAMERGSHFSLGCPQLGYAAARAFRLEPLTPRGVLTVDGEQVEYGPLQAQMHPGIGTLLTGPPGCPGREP
As to conditions: at 0.1 µM.

Experiment [3] has as its target T1, Sphingosine kinase 2 (Homo sapiens). As to conditions: at 1 µM.
The target of experiment [4] is Casein kinase II subunit alpha (Homo sapiens) (UniProt P68400). Conditions: at 0.1 µM.
The target is the same in experiment [5]. Conditions: at 1 µM.
In experiment [6] the target is T2, Inhibitor of nuclear factor kappa-B kinase subunit alpha (Homo sapiens) (UniProt O15111).
T2 sequence (whole entry): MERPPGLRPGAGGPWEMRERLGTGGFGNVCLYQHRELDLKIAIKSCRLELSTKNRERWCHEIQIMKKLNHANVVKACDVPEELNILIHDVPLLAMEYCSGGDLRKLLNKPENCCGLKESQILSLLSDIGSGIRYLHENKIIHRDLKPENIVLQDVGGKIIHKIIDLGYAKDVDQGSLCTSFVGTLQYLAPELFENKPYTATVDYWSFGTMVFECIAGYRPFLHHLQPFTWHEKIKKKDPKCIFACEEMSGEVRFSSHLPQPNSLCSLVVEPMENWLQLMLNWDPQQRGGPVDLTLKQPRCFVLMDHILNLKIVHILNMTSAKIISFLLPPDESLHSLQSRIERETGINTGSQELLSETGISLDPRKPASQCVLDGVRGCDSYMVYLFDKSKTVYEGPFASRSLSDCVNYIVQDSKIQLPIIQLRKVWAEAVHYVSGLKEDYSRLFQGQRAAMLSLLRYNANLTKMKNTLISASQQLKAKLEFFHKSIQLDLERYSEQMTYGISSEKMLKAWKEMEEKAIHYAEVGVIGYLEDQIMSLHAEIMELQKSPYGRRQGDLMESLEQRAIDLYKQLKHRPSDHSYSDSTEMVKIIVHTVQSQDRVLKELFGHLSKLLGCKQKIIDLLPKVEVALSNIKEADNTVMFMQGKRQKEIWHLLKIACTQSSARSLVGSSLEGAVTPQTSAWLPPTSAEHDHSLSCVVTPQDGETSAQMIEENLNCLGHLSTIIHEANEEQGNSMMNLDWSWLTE
As to conditions: at 0.1 µM.

The target in experiment [7] is T2, Inhibitor of nuclear factor kappa-B kinase subunit alpha (Homo sapiens). As to conditions: at 1 µM.
The target in experiment [8] is T3, Inhibitor of nuclear factor kappa-B kinase subunit beta (Homo sapiens) (UniProt O14920).
T3 sequence (whole entry): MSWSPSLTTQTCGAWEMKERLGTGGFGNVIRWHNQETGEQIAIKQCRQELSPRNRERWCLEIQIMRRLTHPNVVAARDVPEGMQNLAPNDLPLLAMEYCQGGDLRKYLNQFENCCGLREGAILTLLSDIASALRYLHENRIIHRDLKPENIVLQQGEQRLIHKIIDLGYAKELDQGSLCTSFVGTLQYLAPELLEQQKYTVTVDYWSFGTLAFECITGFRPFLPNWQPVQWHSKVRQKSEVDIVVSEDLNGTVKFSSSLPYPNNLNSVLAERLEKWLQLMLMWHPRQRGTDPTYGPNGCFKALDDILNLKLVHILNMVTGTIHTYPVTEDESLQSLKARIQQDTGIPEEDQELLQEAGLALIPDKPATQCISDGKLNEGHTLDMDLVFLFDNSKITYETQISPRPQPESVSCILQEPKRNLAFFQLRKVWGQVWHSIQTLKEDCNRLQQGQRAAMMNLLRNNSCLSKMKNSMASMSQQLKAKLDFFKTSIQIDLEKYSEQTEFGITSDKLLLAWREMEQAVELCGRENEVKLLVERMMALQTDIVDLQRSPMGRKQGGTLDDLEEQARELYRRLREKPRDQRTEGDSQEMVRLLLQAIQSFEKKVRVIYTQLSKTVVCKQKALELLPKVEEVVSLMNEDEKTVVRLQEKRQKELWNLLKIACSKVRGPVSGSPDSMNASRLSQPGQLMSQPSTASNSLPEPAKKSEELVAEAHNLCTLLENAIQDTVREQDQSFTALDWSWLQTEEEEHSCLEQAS
As to conditions: at 0.1 µM.

In experiment [9] the target is T3, Inhibitor of nuclear factor kappa-B kinase subunit beta (Homo sapiens). As to conditions: at 1 µM.
Experiment [10] addresses T4, Inhibitor of nuclear factor kappa-B kinase subunit epsilon (Homo sapiens) (UniProt Q14164).
T4 sequence (whole entry): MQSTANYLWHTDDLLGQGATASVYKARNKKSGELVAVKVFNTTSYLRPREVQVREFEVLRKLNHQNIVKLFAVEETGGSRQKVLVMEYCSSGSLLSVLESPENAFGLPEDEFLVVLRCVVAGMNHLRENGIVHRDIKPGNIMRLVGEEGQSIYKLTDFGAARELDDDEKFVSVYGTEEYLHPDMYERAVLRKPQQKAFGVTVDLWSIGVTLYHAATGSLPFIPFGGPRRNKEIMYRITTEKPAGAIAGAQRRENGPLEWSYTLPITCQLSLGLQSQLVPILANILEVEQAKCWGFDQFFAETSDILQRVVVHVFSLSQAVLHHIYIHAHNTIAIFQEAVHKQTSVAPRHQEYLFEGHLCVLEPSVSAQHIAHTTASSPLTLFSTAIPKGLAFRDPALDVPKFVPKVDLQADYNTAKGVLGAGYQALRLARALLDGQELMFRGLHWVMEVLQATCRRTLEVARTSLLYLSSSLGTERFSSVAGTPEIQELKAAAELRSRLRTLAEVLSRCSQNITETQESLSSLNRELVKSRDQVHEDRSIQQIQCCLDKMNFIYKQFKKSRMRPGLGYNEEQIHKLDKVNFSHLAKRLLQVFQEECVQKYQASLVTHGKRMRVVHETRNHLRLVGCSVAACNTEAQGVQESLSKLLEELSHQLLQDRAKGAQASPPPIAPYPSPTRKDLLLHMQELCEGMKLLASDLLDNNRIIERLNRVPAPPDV
As to conditions: at 0.1 µM.

The target in experiment [11] is T4, Inhibitor of nuclear factor kappa-B kinase subunit epsilon (Homo sapiens). As to conditions: at 1 µM.
The target of experiment [12] is T5, Serine/threonine-protein kinase Nek1 (Homo sapiens) (UniProt Q96PY6).
T5 sequence (whole entry): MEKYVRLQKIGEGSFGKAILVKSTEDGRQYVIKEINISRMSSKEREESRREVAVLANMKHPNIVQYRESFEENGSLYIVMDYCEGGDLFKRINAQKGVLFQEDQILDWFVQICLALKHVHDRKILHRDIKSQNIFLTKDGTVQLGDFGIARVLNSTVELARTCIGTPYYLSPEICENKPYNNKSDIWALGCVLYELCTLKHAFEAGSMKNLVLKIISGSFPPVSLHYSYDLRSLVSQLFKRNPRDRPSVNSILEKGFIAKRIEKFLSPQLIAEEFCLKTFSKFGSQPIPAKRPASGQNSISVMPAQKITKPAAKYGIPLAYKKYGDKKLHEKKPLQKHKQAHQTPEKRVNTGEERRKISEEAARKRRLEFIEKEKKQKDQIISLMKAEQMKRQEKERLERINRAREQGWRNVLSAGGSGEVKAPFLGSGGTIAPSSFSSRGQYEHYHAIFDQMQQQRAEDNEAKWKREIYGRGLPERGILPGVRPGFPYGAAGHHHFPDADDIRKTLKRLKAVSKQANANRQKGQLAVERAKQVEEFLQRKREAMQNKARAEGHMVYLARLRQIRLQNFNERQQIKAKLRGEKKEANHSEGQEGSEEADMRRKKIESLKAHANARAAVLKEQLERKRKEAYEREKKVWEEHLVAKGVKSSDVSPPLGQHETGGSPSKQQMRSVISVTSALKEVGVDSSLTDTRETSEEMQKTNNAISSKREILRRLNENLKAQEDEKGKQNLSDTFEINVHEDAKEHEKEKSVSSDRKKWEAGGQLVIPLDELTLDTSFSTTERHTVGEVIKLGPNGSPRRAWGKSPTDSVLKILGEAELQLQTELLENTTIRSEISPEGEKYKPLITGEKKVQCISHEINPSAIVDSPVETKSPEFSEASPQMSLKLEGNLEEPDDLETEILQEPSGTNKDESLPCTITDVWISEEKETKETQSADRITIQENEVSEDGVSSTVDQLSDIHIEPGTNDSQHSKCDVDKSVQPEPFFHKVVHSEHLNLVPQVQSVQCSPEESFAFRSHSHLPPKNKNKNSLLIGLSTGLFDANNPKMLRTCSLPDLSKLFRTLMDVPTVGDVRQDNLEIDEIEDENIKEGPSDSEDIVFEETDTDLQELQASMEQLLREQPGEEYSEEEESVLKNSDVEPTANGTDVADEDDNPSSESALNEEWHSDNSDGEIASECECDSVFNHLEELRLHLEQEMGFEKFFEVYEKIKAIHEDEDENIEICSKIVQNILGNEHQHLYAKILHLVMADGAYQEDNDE
As to conditions: at 0.1 µM.

In experiment [13] the target is T5, Serine/threonine-protein kinase Nek1 (Homo sapiens). Conditions: at 1 µM.
Experiment [14] has as its target T6, Serine/threonine-protein kinase Nek2 (Homo sapiens) (UniProt P51955).
T6 sequence (whole entry): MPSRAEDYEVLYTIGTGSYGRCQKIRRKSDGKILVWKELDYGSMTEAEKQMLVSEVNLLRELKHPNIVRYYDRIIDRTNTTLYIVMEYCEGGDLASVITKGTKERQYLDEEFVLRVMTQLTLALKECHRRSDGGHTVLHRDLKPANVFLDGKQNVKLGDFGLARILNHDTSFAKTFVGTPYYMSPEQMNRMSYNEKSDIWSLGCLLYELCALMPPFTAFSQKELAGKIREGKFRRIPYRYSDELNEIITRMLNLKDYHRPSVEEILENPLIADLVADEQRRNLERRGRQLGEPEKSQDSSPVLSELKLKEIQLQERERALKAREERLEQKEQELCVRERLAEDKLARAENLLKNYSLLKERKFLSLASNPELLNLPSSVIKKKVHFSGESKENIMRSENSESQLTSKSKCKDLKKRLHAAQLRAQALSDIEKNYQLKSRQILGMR
As to conditions: at 0.1 µM.

The target of experiment [15] is T6, Serine/threonine-protein kinase Nek2 (Homo sapiens). Conditions: at 1 µM.
The target of experiment [16] is Serine/threonine-protein kinase Nek6 (Homo sapiens) (UniProt Q9HC98). Conditions: at 0.1 µM.
Experiment [17] has the same target. Conditions: at 1 µM.
Experiment [18] concerns the target Serine/threonine-protein kinase Nek7 (Homo sapiens) (UniProt Q8TDX7). Conditions: at 0.1 µM.
Experiment [19] shares this target. Conditions: at 1 µM.
The target in experiment [20] is T7, Serine/threonine-protein kinase Nek9 (Homo sapiens) (UniProt Q8TD19).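 Also: reported value is the mean percent inhibition of NEK9.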
T7 sequence (whole entry): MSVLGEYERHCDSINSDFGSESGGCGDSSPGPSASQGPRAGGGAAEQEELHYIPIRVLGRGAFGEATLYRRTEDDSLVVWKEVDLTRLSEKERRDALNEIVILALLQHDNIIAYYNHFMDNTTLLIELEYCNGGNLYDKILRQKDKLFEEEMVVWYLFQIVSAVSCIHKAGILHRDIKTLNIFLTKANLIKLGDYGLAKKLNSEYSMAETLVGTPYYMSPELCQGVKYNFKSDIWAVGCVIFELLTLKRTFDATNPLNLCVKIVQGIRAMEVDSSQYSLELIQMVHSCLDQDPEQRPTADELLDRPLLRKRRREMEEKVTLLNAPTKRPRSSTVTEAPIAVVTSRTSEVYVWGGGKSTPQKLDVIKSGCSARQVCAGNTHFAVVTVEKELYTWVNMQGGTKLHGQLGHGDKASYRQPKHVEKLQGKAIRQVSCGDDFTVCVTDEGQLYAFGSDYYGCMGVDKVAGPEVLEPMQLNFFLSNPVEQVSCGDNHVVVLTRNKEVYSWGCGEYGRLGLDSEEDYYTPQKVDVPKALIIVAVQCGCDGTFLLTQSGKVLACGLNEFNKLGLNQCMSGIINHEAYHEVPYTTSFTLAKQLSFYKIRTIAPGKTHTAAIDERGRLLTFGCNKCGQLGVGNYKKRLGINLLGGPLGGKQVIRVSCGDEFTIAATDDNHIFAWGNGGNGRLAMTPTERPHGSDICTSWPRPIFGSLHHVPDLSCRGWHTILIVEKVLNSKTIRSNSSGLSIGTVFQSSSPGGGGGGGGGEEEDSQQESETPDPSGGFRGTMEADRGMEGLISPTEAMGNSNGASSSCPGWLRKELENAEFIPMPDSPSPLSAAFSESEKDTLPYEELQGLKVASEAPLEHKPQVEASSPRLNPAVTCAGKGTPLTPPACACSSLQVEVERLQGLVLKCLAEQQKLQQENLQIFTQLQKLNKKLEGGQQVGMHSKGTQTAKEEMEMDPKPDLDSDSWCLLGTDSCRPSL
Conditions: at 0.1 µM.

Sequence of Serine/threonine-protein kinase Nek6 (Homo sapiens) (Q9HC98 whole entry): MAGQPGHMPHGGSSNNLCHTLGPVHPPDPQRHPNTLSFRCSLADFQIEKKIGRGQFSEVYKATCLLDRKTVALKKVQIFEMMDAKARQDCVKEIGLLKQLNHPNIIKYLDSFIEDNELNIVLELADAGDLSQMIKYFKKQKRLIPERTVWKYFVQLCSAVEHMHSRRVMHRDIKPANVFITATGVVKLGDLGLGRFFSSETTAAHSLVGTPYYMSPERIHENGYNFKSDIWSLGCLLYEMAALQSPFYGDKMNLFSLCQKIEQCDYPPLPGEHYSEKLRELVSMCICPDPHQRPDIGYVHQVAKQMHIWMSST
Sequence of Serine/threonine-protein kinase Nek7 (Homo sapiens) (Q8TDX7 whole entry, looked up): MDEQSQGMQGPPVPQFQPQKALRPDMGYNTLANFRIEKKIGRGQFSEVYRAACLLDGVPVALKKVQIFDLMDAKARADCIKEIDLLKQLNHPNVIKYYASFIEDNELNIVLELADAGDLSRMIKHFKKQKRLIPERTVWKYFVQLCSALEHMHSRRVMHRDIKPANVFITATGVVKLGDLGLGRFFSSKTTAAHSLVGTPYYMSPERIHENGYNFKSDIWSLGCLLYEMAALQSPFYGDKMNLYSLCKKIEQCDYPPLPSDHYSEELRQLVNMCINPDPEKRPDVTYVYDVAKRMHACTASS
Sequence of Casein kinase II subunit alpha (Homo sapiens) (P68400 whole entry, looked up): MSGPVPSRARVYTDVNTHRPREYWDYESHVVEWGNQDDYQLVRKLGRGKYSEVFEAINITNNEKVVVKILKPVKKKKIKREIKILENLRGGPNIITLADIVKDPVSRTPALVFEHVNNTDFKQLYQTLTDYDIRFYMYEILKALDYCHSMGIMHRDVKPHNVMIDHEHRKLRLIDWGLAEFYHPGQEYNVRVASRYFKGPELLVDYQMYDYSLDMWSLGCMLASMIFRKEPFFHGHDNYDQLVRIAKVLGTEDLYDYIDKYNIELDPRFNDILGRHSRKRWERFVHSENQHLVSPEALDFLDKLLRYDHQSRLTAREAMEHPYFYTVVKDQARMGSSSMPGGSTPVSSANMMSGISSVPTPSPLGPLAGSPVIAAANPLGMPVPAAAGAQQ
Sequence of Sphingosine kinase 1 (Homo sapiens) (Q9NYA1 whole entry): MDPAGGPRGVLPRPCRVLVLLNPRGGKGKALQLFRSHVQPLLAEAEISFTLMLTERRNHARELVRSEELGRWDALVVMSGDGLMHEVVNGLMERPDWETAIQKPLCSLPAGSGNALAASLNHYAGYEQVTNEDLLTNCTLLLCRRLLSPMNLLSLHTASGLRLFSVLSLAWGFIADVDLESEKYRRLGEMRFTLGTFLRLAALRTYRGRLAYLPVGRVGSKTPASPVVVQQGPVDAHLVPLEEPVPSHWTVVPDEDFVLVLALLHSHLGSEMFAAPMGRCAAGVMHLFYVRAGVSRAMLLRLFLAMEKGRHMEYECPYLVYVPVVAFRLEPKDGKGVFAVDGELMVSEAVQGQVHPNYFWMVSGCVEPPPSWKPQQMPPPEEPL

For orientation: inhibition means the relative decrease from the control value, in per cent. As for `CC(=O)NCc1cccc(C#Cc2cncnc2Nc2ccc(OCc3cccc(F)c3)c(Cl)c2)c1`, the inhibition is -1.56% in experiment [1]; -0.13% in experiment [2]; -2.39% in experiment [3]; -0.56% in [4]; 1.55% in experiment [5]; -0.42% in experiment [6]. In addition, the inhibition in experiment [7] was 3.17%; in [8], -1.42%; in [9], 1.29%; in experiment [10], 0.37%; in [11], -1%; in [12] it was 0.64%. For the same compound, the inhibition in [13] is 1.25%; in experiment [14] it was 0.96%; in experiment [15] it was 0.7%; in [16], -1.02%; in experiment [17], -2.65%; in [18] it was 4.09%. Besides, the inhibition is 2.44% in experiment [19] and 0.38% in [20].
